# Measured values from PubChem BioAssay AID1645851 (National Center for Advancing Translational Sciences (NCATS), 2021).
# Where “and” joins values, the source holds several entries; their conditions need not be identical. Equal values may be shown once. The campaign covered roughly 140,000 compounds. About 1,200 (0.86%) were called active. No stated cut-off is given here; in the data, active means activity change below about -25%; inactive means the rest. For the sample, actives were picked, then their nearest neighbours and some compounds at random.
# Biological target: Inositol hexakisphosphate kinase 1 (Homo sapiens) (UniProt Q92551)
# Sequence (Q92551 whole entry, looked up): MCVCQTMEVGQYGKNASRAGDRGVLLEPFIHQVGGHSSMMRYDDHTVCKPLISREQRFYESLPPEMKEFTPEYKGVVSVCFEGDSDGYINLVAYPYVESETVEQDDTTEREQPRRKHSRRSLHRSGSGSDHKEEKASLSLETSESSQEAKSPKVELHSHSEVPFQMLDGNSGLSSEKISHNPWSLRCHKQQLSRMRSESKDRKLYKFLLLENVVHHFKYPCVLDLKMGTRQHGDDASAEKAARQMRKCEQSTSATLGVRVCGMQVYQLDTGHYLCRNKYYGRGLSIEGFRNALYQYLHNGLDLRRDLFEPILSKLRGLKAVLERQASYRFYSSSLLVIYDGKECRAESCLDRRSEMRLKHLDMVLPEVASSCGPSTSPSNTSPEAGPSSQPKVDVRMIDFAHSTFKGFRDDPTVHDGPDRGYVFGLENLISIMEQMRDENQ
# Experiment: Primary qHTS assay for small molecule inhibitors of Inositol hexaphosphate kinase 1 (IP6K1); further: series mostly up to about 58 µM
# Conditions: ADP-Glo luminescence, 2 h, hits give low values
# Excerpt: Assay Provider: Huijun Wei, M.S., Ph.D. School of Medicine, Johns Hopkins University, Baltimore, MD Inositol hexakisphosphate kinases (IP6Ks) catalyze pyrophosphorylation of inositol hexakisphosphate (IP6) into inositol 5-diphospho-1,2,3,4,6-pentakisphosphate (IP7), which is involved in numerous areas of cell physiology including glucose homeostasis, blood coagulation and neurological development. Inhibition of IP6Ks may be effective for the treatment of Type II diabetes, thrombosis, and psychiatric disorders. We performed a quantitative high throughput screen (qHTS) of 158,410 compounds for IP6K1 inhibitors using ankinase activity ADP-Glo Max assay. […] Medicinal chemistry SAR efforts in three chemical series identified potent IP6K1 inhibitors, which were further validated in an orthogonal LC-MS IP7 analysis.
# PROTOCOL TABLE SEQUENCE No. (e.g., 1, 2, 3, etc.); […] (e.g., Cells, Incubation, Reagent, etc.); VALUE and DESCRIPTION. 1. Reagent, 3 uL of 1.3 mM ATP and 130 uM IP6 mixture in assay buffer was dispensed to a white, 1536-well assay plate. 2. Compound, 23 nL of compounds of the top two doses (57.5 uM and 19.1 uM final concentration) of the libraries were dispensed into the mixture using the Kalypsis pintool. 3. Reagent, 1 uL of 2.4 uM IP6K1 was dispensed to the assay plates. 4. Incubation, 2 hr incubation at room temperature. 5. Reagent, 2 uL of ADP-Glo reagent was added to the wells. 6. Incubation, 1 hr incubation at room temperature. 7. Reagent, 4 uL or ADP-Glo substate was added to the wells. 8. Incubation, 45 min incubation at room temperature. 9. Detection, luminescence signal was detected using the ViewLux microplate imager (PerkinElmer).
# On the % scale 0 is the no-effect control and ±100 the full control effect.
row,SMILES,activity change
1,Cc1ccccc1C(=O)N1CCCC(C(=O)N2CCC(c3ccccc3)CC2)C1 (stereo not given),-2.33% (inactive)
2,CC(C)(C)OC(=O)N1CCC(c2c(C(=O)NCc3ccccn3)cnn2-c2ccc(F)cc2)CC1,-1.08% (inactive)
3,COC(=O)[C@H](NC(=O)[C@@H]1C[C@H](NC(=O)Nc2ccc(F)cc2F)CN1C(C)=O)C(C)C,-6.82% (inactive)
4,O=C1CCN(CC(O)COc2ccccc2)c2cc3c(cc2CN1CC1CC1)OCO3 (stereo not given),-10.5% (inactive)
5,Cc1ccc(NC(=O)c2cc(S(=O)(=O)NCCC3=CCCCC3)ccc2F)cc1C,-26.3% (active)
6,COc1ccc(-c2onc(C)c2C)cc1S(=O)(=O)NCc1cccs1,41.7% (inactive)
7,CN(C)[C@@H]1C(=O)C(C(N)=O)=C(O)[C@@]2(O)C(=O)C3=C(O)c4c(O)ccc(Cl)c4[C@@H](O)[C@H]3C[C@@H]12,-40.7% (active)
8,CN(c1ccccc1)c1cc(=O)c2ccnc(Nc3cccc([S+](C)(=O)[O-])c3)c2o1,-11.6% (inactive)
9,CC(C)OCCCNC(=O)c1cc(-c2ccc(C(F)(F)F)cc2)nc2c1cnn2C,-2.02% (inactive)
10,O=c1c2nc(-c3ccccc3)ccc2ncn1Cc1ccccc1,5.89% (inactive)
11,O=C(NCc1ccc(F)c(F)c1)C1CCCN(Cc2cccc(-c3cccs3)c2)C1 (stereo not given),0.462% (inactive)
12,CN(c1ccccc1)c1cc(=O)c2ccnc(-c3ccc(CO)cc3)c2o1,-7.57% (inactive)
13,Cc1cc(=O)n(CC(=O)NCCc2ccc(Cl)cc2)c(N2CCc3ccccc3C2)n1,19.5% (inactive)
14,COc1ccccc1-c1cccc(C(=O)N2CCN(C(=O)Cc3ccc(F)cc3)CC2)c1,5.42% (inactive)
15,Cc1cccc(C(=O)N2CCC3(CC2)CC(c2ccccc2)CN(C)C3)n1 (stereo not given),-35.9% (active)
16,COc1ccc(OCCCn2c(C3CC(=O)N(c4ccc(F)cc4)C3)nc3ccccc32)cc1 (stereo not given),-3.06% (inactive)
17,Cc1cc(C(=O)N2CCC3(CCCNC3=O)C2)ccc1N1CCOCC1 (stereo not given),11% (inactive)
18,CSc1ccc(-c2ccc(C=O)cc2)cc1,-28.5% (active)
19,O=C(NCCc1ccccc1F)c1ccc2nnc(-c3ccc(F)cc3)n2c1,1.1% (inactive)
20,Cc1ccc(C)c(NC(=O)C2CCCN(S(=O)(=O)c3cn(C)cn3)C2)c1 (stereo not given),5.66% (inactive)
21,Cc1cc(Cl)ccc1OCC(=O)N1CCc2n[nH]c(=O)n2CC1,-14.4% (inactive)
22,CN(C)C(=O)c1ccc2oc(-c3ccnc(Cl)c3)nc2c1,-35.6% (active)

row,SMILES,activity change
1,CCCS(=O)(=O)c1ncc(Cl)c(C(=O)Nc2scc(-c3ccccc3)c2C(=O)OCC)n1,-31.2% (active)
2,CN(C)C[C@@H]1CN(c2ccncn2)C[C@H]1NC(=O)c1cc(C2CC2)[nH]n1,3.23% (inactive)
3,Cc1cccc(C)c1-c1nc(C(=O)N2CCN(c3ncccn3)CC2)n2ccccc12,8.82% (inactive) and 13.4% (inactive)
4,CC(=O)c1cc(CC(=O)NCc2cc(F)c(F)cc2F)cs1,-1.78% (inactive)
5,CCOC(=O)c1ccc(NC(=O)c2c(NCc3cccc(OC)c3)sc3c2CCC3)cc1,8.31% (inactive)
6,O=C(NCc1cccc(Cl)c1)c1ccc2nccn2c1,-8.99% (inactive)
7,COc1cccc(CN2CCOC[C@H](Oc3ccccc3)C2)c1,7.17% (inactive)
8,Cn1ncc2c(C(=O)NCc3ccc(Cl)cc3)cc(-c3ccc(F)cc3)nc21,11.6% (inactive)
9,O=C(NCc1ccccc1)c1c(-c2ccccc2)cc(=O)n2c1CCCC2,5.1% (inactive)
10,COc1ccc(CCC(=O)NCCc2csc(-c3ccc(Cl)cc3)n2)cc1,-1.97% (inactive)
11,COC(=O)c1ccc(CO[C@H]2CCC=C3C[C@@H](O)CC[C@@]32C)cc1,17.7% (inactive)
12,O=C(NCC1CCOCC1)Nc1cccc(Cl)c1,18.6% (inactive)
13,O=C(Cc1cccc(F)c1)N1CCC[C@H]1c1nc(-c2ccc(F)cc2)n[nH]1,21.1% (inactive)
14,Cc1ccc(-c2nnc3ccc(-c4ccoc4)nn23)nc1,-36.1% (active)
15,CCOc1ccc(C(=O)N2CCC(c3n[nH]c(=O)n3-c3ccccc3)CC2)cc1OCC,-6.36% (inactive)
16,C(=C\c1ccccc1)/CN1CCN(c2ncncn2)CC1,-5.21% (inactive)
17,CNC(=O)[C@@H]1C[C@@H](n2cc(CNC(=O)Nc3cccc(Cl)c3C)nn2)CN1,11.8% (inactive)
18,CCOc1ccccc1NC(=O)CN1C(=O)C(c2ccccc2)=NC12CCCC2,7.82% (inactive)
19,COc1ccc(-c2ccc3ncn(Cc4ccccc4)c(=O)c3n2)cc1OC,7.2% (inactive)
20,O=C(NC1CCCCCC1)C1CCCN(Cc2cccc(-c3cccs3)c2)C1 (stereo not given),8.71% (inactive)
21,CCC(=O)Nc1cccc(-c2nc3cc(C)ccc3o2)c1,-27.3% (active)
22,COC(=O)NC1CCN(Cc2ccc(-c3cc(F)ccc3OC)cc2)C1 (stereo not given),6.69% (inactive)

row,SMILES,activity change
1,O=c1cc(-c2ccccn2)oc2c(-c3ccccc3F)nccc12,-14.4% (inactive)
2,COc1ccc(C2Cn3nnc(C(=O)N4CCN(C(=O)c5cccc(Cl)c5)CC4)c3CO2)cc1 (stereo not given),2.61% (inactive)
3,CCOc1cccc2c1N[C@@H](c1ccc(C(=O)O)cc1)[C@H]1CC=C[C@@H]21,-85.5% (active)
4,COc1ccc(Cn2c(=O)c(C(=O)N3CCN([S+](=O)([O-])c4c(C)noc4C)CC3)nc3cccnc32)cc1,10.5% (inactive)
5,O=C(c1nc(-c2cccnc2)c2cnccn12)N1CCN(c2ncccn2)CC1,8.68% (inactive)
6,CO[C@H]1C=CO[C@@]2(C)Oc3c(C)c(O)c4c(O)c(c(/C=N/N5CCN(C)CC5)c(O)c4c3C2=O)NC(=O)/C(C)=C\C=C[C@H](C)[C@H](O)[C@@H](C)[C@@H](O)[C@@H](C)[C@H](OC(C)=O)[C@@H]1C,-33.1% (active)
7,CCOC(=O)c1cc2c(=O)n3ccccc3nc2n(CC2CCCO2)c1=NC(=O)c1ccc(C(C)(C)C)cc1 (stereo not given),-2.99% (inactive)
8,CCCS(=O)(=O)N1CCC(N2CC(OCCOC)C23CCCCC3)CC1 (stereo not given),-5.2% (inactive)
9,CCOc1ccccc1NC(=O)C1CCCN(S(=O)(=O)c2cn(C)cn2)C1 (stereo not given),-25.5% (active)
10,O=C(Nc1ccc(C(=O)O)c(O)c1)c1ccccc1,7.03% (inactive)
11,Cc1noc(C)c1-c1nccc2c(=O)cc(N3CCOCC3)oc12,-13.2% (inactive)
12,Cc1nn(-c2ccccc2)c2c1C(C)N(C1CCN(C(=O)C(C)C)CC1)C2=O (stereo not given),2.6% (inactive)
13,O=c1c2ccccc2n(Cc2cccc(Cl)c2)c(=O)n1Cc1ccccc1,-26% (active)
14,Cc1cccc(C(=O)NCCC2CCN(C(=O)Nc3ccc(F)cc3F)CC2)c1,-7.16% (inactive)
15,CCOc1ncccc1C(=O)N1CCN(Cc2ccccc2)CC(O)C1 (stereo not given),-34.4% (active)
16,Nc1nc2c(s1)C(c1ccccc1)CC(=O)N2 (stereo not given),-56.5% (active)
17,CCOC(=O)[C@@H]1[C@@H](O)C(=O)N(Cc2ccccc2)C12CCN(C(=O)c1cc3ccccc3s1)CC2,14.8% (inactive)
18,Cc1ccccc1C(=O)N1CCCC(C(=O)N2CCC(N3CCOC3=O)CC2)C1 (stereo not given),-1.11% (inactive)
19,CCOC(=O)c1ccc(NC(=O)c2csc3c2CCCCC3)cc1,3.62% (inactive)
20,CCOC(=O)c1cc(-c2ccc(OC)c(S(=O)(=O)Nc3ccc(OC)cc3OC)c2)on1,1.78% (inactive)
21,CCOc1ccccc1C(=O)N1CCC(Oc2ncccc2C(=O)N(C)C)C1 (stereo not given),17.8% (inactive)
22,Cn1c(CCC(=O)N2CC[C@H](CO)[C@H](O)C2)nc2cccnc21,-2.6% (inactive)

row,SMILES,activity change
1,CCOc1ccccc1NC(=O)C1=C(C)Nc2ncnn2C1c1ccc(NC(C)=O)cc1 (stereo not given),-19.2% (inactive)
2,O=C(CN1C(=O)c2cccnc2Oc2ccc(Cl)cc21)NCCc1ccccc1,-2.8% (inactive)
3,O=C(NCc1ccc2c(c1)OCO2)C1CCCN(Cc2cccc(-c3cccs3)c2)C1 (stereo not given),-3.87% (inactive)
4,CCOC(=O)c1ccc(NC(=O)c2nc(SCc3ccc(F)cc3)ncc2Cl)cc1,-10% (inactive)
5,COc1ccc2[nH]c3c(c2c1)CCNC31CCN(C(=O)c2ccccc2)CC1,15.7% (inactive)
6,COc1c(C)cnc(CN(C)C(=O)C2CC(=O)N(C3CCCC3)C2)c1C (stereo not given),-26.5% (active)
7,COc1ccc(-c2nn(CC(=O)Nc3ccccc3F)c3c2cnc2ccc(F)cc23)cc1,6.83% (inactive)
8,O=C(OCCN1CCOCC1)c1cccnc1Nc1cccc(C(F)(F)F)c1,-58.6% (active)
9,COc1ccc(Nc2ccnc(N3CCCC(C(=O)NCc4ccc(C(F)(F)F)cc4)C3)n2)cc1 (stereo not given),-7.37% (inactive)
10,CCOC(=O)c1cc2c(=O)n3ccccc3nc2n(Cc2ccco2)c1=NC(=O)c1ccc(F)cc1,-40.8% (active)
11,CCOc1ccccc1CNC(=O)c1ccc(-n2c(C)cc3c2CCC(C)C3)cc1 (stereo not given),14.3% (inactive)
12,CCc1ccccc1NC(=O)c1ccc(F)c(S(=O)(=O)NC2CCCCCC2)c1,15.5% (inactive)
13,COc1ccc(N2CCN(S(=O)(=O)CCNC(=O)C(c3ccccc3)c3ccccc3)CC2)cc1,23.7% (inactive)
14,COc1ccccc1-c1ccc(CN2CCC(NC(=O)c3ccc(Cl)nc3)C2)cc1 (stereo not given),8.29% (inactive)
15,CC1(c2ccccc2)N(Cc2ccccc2F)C(=O)OC12CCN(Cc1cccc(O)c1)CC2 (stereo not given),-6.41% (inactive)
16,N#Cc1ccc(CN2CC(Oc3ccc(F)cc3F)C2)cc1,-14.3% (inactive)
17,O=[S+]([O-])(c1ccccc1)N1CC2(COCCN(Cc3cc(F)ccc3F)C2)C1,8.88% (inactive)
18,O=C(NCC1CCCCC1)[C@@H]1CCCN1c1ccnc2ccnn12,-2.98% (inactive)
19,Cc1ccc(-c2ccc3nnc(CNC(=O)c4ccccn4)n3n2)cc1,-2.05% (inactive)
